Source: PubChem BioAssay (several laboratories)
HIF-2a block = HIF-2a inhibition; 786-0 RCC cells HIF-2a reporter, luciferase luminescence, overnight; inhibition, % at 18.8 µM; 0.72% of 360,000 active;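 active means inhibition of the luminescence signal of 40% or more relative to plate controls, in a single-dose primary screen at 18.75 µM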
Peg3 prom inh-1 = Peg3 promoter activity inhibition | inhibition, % at 20 µM | HeLa PEG-Prom luciferase reporter, luminescence, overnight | 1.7% of 360,000 active | AID 588405;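 active means inhibition of at least 50% at 20 µM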
CHOP inh = blocks CHOP induction under ER stress; 3.8% of 220,000 active; CHO-K1 CHOP-promoter luciferase, tunicamycin-induced, 15-18 h; inhibition, % at 10 µM;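 active means compounds that reduced the stress-induced luciferase reporter signal by more than about 70% of percent inhibition, limit read from the data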;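 further: 0% = tunicamycin plus vehicle and 100% = wells without tunicamycin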
CF NFkB inh = cystic fibrosis NF-kB activation inhibition; 0.86% of 360,000 active; KKLEB NF-kB-GFP reporter, PAF-induced, GFP fluorescence overnight; inhibition, % at 5 µM;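 active means at least 50% inhibition at 5 µM, scaled per plate between neutral and stimulator controls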;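 further: PAF is a Pseudomonas aeruginosa culture filtrate used as stimulus; plate controls were PAF-stimulated DMSO wells for no effect and unstimulated DMSO wells for full effect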
KKLEB tox = CF airway cell cytotoxicity counter-screen; 0.36% of 360,000 active; KKLEB CF airway cells viability, ATPlite luminescence, overnight; stronger effect = lower value; cells stimulated with P. aeruginosa culture filtrate; AID 602141; activity change (cytotoxicity), % at 5 µM;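 active means corrected activity change at or below -50% at 5 µM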
TRPM1 prom inh = inhibitors of MITF-driven TRPM1 promoter in melanoma cells. 0.83% of 330,000 active. AID 488899. inhibition, % at 12.5 µM. SK-MEL-5 TRPM1 promoter luciferase, 24 h;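 active means mean inhibition across replicates of 60% or more, whatever share of single replicates reaches that level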
Peg3 prom inh-2 = confirmation of Peg3 promoter inhibitors. HeLa PEG-Prom luciferase reporter, luminescence, overnight. inhibition, % at 20 µM. AID 602417. shares compounds with Peg3 prom inh-1. 84% of 1,300 active;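 active means at 20 µM dose, 40% or more inhibition averaged across four replicates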
CF NFkB inh conf = CF NF-kB inhibition confirmation, single concentration | 64% of 1,300 active | shares compounds with CF NFkB inh | AID 602472 | KKLEB CF airway cells, PAF-induced NF-kB-GFP fluorescence, overnight | inhibition, % at 5 µM; in the data active means inhibition above about 40%;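 further: stimulus PAF is a Pseudomonas aeruginosa filtrate and not platelet activating factor; plate controls were DMSO wells with stimulus for no effect and unstimulated DMSO wells for full effect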
Mdm2 MdmX conf = confirmation of inhibitors of human Mdm2/MdmX interaction, set 2 | shares compounds with HIF-2a block | 99% of 740 active | SaOS-2 split-luciferase Mdm2/MdmX complementation, luminescence | inhibition, % at 8 µM;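 active means mean inhibition of the luminescence signal across two replicates at or above 26 percent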
Target sequence (O15151 whole entry, looked up): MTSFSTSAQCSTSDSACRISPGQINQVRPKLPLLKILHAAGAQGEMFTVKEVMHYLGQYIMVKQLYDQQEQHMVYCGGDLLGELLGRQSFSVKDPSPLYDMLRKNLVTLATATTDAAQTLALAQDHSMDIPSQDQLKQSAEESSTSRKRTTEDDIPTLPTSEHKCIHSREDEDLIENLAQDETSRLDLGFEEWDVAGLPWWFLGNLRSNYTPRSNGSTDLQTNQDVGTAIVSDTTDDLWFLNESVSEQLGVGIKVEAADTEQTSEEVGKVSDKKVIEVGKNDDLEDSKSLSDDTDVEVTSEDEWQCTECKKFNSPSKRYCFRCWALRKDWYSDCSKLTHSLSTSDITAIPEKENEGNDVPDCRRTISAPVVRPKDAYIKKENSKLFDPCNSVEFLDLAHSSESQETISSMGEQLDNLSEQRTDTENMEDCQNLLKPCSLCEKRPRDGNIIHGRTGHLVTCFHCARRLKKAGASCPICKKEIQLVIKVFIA
Target sequence (Q00987 whole entry, looked up): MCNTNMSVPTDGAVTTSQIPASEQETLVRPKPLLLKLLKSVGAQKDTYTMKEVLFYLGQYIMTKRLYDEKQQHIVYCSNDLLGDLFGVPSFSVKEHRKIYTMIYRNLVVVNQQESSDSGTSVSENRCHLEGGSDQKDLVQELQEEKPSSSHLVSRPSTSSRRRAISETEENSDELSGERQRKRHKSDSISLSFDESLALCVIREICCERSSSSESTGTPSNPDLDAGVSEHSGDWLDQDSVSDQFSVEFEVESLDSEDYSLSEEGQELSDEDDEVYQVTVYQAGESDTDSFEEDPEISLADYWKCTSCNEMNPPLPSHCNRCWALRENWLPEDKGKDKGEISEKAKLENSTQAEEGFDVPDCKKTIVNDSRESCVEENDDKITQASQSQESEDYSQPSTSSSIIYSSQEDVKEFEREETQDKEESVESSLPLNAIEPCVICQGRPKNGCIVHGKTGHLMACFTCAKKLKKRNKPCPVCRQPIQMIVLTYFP
HIF-2a conf = HIF-2a inhibition, single concentration confirmation; inhibition, % at 18.8 µM; 786-0 RCC cells, HIF-2a luciferase reporter luminescence, overnight; 56% of 1,800 active; shares compounds with HIF-2a block;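 active means mean inhibition across four replicates of at least 40 percent at the single tested concentration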
HIF-1a cs = HIF-1a inhibition counter-screen for HIF-2a hits. inhibition, % at 18.8 µM. 72% of 1,800 active. shares compounds with HIF-2a block. AID 651589. MiaPaCa-2 HIF-1a luciferase reporter, desferoxamine, overnight;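 active means mean inhibition of the reporter signal across four replicates at the single tested dose of 50% or more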
Numbers without * were called inactive; / = no result given. Most compounds without a hit are left out; they make up all but 4.3% or so of the library.

SMILES | HIF-2a block | Peg3 prom inh-1 | CHOP inh | CF NFkB inh | KKLEB tox | TRPM1 prom inh | Peg3 prom inh-2 | HIF-2a conf | HIF-1a cs | others
Cc1[nH]nc2c1C(c1ccc(Cl)cc1)C(C#N)=C(N)O2 (stereo not given) | 2.3 | -4.8 | 6.4 | -7.6 | -0.6 | 2.7 | / | / | /
Cc1ccc(S(=O)(=O)/N=C(\CCl)N2CCOCC2)cc1 | 24.1 | 57.6* | -94.5 | 57.5* | -13.9 | 22.9 | 39.0 | / | / | CF NFkB inh conf=70.2*
FC(F)Sc1ccc(NC(=S)NC(c2ccccc2)c2ccccc2)cc1 | -11.4 | 52.8* | 53.8 | 50.7* | -45.2 | 32.4 | 95.2* | / | / | CF NFkB inh conf=57.0*
CC(=O)c1cccc(-c2csc3ncnc(Sc4nnnn4C)c23)c1 | 49.4* | 87.5* | / | 71.1* | -4.6 | / | 85.2* | 44.3* | 98.7* | CF NFkB inh conf=28.4
CC[C@H](C)[C@H]1O[C@]2(CC[C@@H]1C)C[C@@H]1C[C@@H](CC=C(C)[C@@H](O[C@H]3C[C@H](OC)[C@@H](O[C@H]4C[C@H](OC)[C@@H](O)[C@H](C)O4)[C@H](C)O3)[C@@H](C)C=CC=C3CO[C@@H]4[C@H](O)C(C)=C[C@@H](C(=O)O1)[C@]34O)O2 | 52.5* | 84.4* | / | 56.1* | -51.3* | 57.9 | 38.0 | / | /
Cc1ccccc1-c1nc(-c2ccccn2)no1 | 59.9* | 63.3* | 56.3 | -31.4 | -38.8 | 74.0* | 57.6* | 72.9* | 66.2*
COc1ccc(S(=O)(=O)N2CCCCC2)cc1NC(=O)CCC(=O)N1CCC(c2ccccc2)=N1 | 2.8 | -2.9 | / | -5.1 | -2.8 | 4.3 | / | / | /
CCOCCc1nn2c(=O)cc(CSCC(=O)Nc3cc(C)cc(C)c3)nc2s1 | 2.3 | 8.7 | / | -4.9 | 28.1 | 0.9 | / | / | /
Cc1ccc(-c2cc3c(N=O)c4ccccc4c-3n[nH]2)cc1 | 68.0* | 59.4* | 65.1 | -22.5 | -81.2* | 74.0* | 69.2* | / | /
C[n+]1c(-c2ccccc2)cc2c(=Cc3ccccc3)c3ccccc3n21 | 61.2* | 102.8* | / | 46.5 | -28.7 | 98.1* | 95.5* | 93.0* | 104.0*
Cc1cc(NC(=O)CSc2nnc(Nc3ccccc3)s2)no1 | 2.8 | 4.0 | 14.0 | 0.5 | -4.8 | -0.2 | / | / | /
COc1cccc(CN(C)C(=O)C(CCSC)NS(=O)(=O)c2ccc3c(c2)OCCO3)c1OC (stereo not given) | 6.7 | 55.9* | / | 73.8* | 14.8 | -6.2 | 62.2* | / | / | CF NFkB inh conf=79.0*
CC(C)(C)c1ccc(C(=O)O/N=C(\N)c2ccccn2)cc1 | 82.3* | 110.7* | / | 47.2 | -38.1 | 77.7* | 99.0* | 85.4* | 84.3*
COc1cc(C(=O)/C=C/c2cccnc2)c([N+](=O)[O-])cc1OC | 89.5* | 69.0* | / | 45.9 | -12.2 | 34.0 | 96.0* | 73.3* | 96.3*
COc1ccc(C(=O)/C=C2\Sc3ccccc3N2C)cc1 | -181.3 | -218.4 | -4.1 | -3.3 | -2.5 | -8.9 | / | / | /
NC(=O)c1nsc(C(=O)N(c2ccccc2F)C(C(=O)NCc2ccc(F)cc2)c2ccc(O)cc2)c1N (stereo not given) | 19.1 | 58.4* | / | 93.7* | -34.1 | 6.3 | 60.2* | / | / | CF NFkB inh conf=107.5*
C[C@H](CO)N1C[C@H](C)[C@@H](CN(C)S(=O)(=O)c2ccc(F)cc2)Oc2ccc(NS(=O)(=O)c3ccc(F)cc3)cc2C1=O | 11.8 | -1.1 | / | -13.5 | 2.5 | -20.8 | / | / | /
O=C(Nc1ccc(CN2CCCCC2)cc1)Nc1ccc(Br)cc1Cl | 4.9 | 67.5* | 11.6 | 22.0 | -31.4 | -34.7 | 96.3* | / | /
COc1cccc(OC)c1C(=O)Nc1cc(C)nn1-c1nc2ccccc2[nH]1 | -33.7 | 54.2* | 19.7 | 78.2* | -17.0 | 7.1 | 70.8* | / | / | CF NFkB inh conf=53.2*
S=C(NN=C(c1ccccc1)c1ccccn1)N(Cc1ccccn1)Cc1ccccn1 | 48.6* | 106.5* | / | 38.9 | -21.8 | 82.8* | 100.7* | 67.7* | 100.0*
N#CCC(=O)Nc1ccc(C(=O)OCC(=O)N(C2CCCCC2)C2CCCCC2)cc1 | 19.6 | 8.3 | / | -24.2 | 7.4 | 7.2 | / | / | /
CCCCn1c(=O)[nH]c(=O)c2c1nc(CN1C(=O)c3ccccc3S1(=O)=O)n2CCC | 1.0 | 10.6 | 22.4 | 6.5 | -11.0 | 0.8 | / | / | /
O=C1/C(=C\c2ccccc2)CCc2c1[nH]c1ccccc21 | -235.0 | -266.9 | 45.3 | 26.5 | -30.0 | -55.2 | / | / | /
COc1ccc(-c2cc(-c3ccc(F)cc3)nc(N3CCN(C)CC3)n2)cc1 | 52.1* | 79.8* | 86.7* | -18.7 | -34.8 | 18.4 | 58.1* | 1.1 | 70.5*
O=C1/C(=C\c2cccc(O)c2O)SC(=S)N1Cc1ccccc1 | 2.5 | 65.8* | / | -17.8 | 1.6 | 10.2 | 61.5* | / | /
SMILES | HIF-2a block | Peg3 prom inh-1 | CHOP inh | CF NFkB inh | KKLEB tox | TRPM1 prom inh | Peg3 prom inh-2 | HIF-2a conf | HIF-1a cs | others
COc1cc(NC(=O)c2cccs2)c(C(=O)OCC(=O)c2cc(C)n(-c3ccccc3)c2C)cc1OC | 23.2 | 58.6* | 85.0* | 15.0 | -11.0 | 64.0* | 83.2* | / | /
N#Cc1c(NC(=O)c2ccc([N+](=O)[O-])o2)sc2c1CCC2 | -269.0 | -94.7 | / | 3.7 | -23.0 | 18.1 | / | / | /
O=C(CCc1nnc(Cc2c[nH]c3ccccc23)o1)NCCC1CCCCO1 (stereo not given) | -30.3 | -39.6 | / | 20.2 | -10.5 | / | / | / | /
COC(=O)c1ccc(NC(=O)Cn2nc(C(=O)Nc3ccc(C)cc3)ccc2=O)cc1 | -0.2 | -1.1 | / | 3.8 | 0.4 | -1.6 | / | / | /
CC(=O)c1ccc(-c2cnc3c(NC=O)cc(-c4ccccc4Oc4ccccc4)cn23)cc1 | 24.3 | 55.2* | / | 58.0* | -26.6 | / | 62.6* | / | / | CF NFkB inh conf=45.2*
CCOC(=O)N1CCN(Cc2ccc(O)c3ncccc23)CC1 | / | / | 7.4 | / | / | / | / | / | /
CCOC(=O)c1c(SCCN2CCCCC2)n(-c2ccccc2)c(=S)n(-c2ccccc2)c1=O | 87.4* | 108.1* | / | 7.0 | -7.9 | 99.2* | 99.0* | 67.7* | 100.6*
Cc1ccc2nc(-c3ccc4c(c3)OCCO4)cn2c1 | 80.1* | 90.8* | 93.5* | -25.8 | -85.2* | 84.1* | 93.4* | / | / | Mdm2 MdmX conf=93.5*
COCCOC(=O)c1c(NC(=O)CN2CCc3ccccc32)sc(C(N)=O)c1C | 16.5 | 15.1 | -3.2 | 5.1 | 9.3 | 9.7 | / | / | /
Cc1ccccc1NC(=O)CSc1nc2cc3c(cc2cc1C)CCC3 | -3.7 | 31.6 | 68.3 | 42.7 | -8.8 | 40.7 | / | / | /
COc1ccc(Nc2oc(COc3ccccc3OC)nc2C#N)cc1 | 59.5* | 77.0* | 1.1 | -4.0 | 4.8 | 16.6 | 51.4* | 61.6* | 56.6*
COc1ccc(-c2nc(-c3ccccn3)no2)cc1 | 88.2* | 89.0* | 100.7* | -35.8 | -80.1* | 87.1* | 85.6* | 94.9* | 98.5* | Mdm2 MdmX conf=96.2*
